# The panel holds about 83,000 compounds, 20% with a hit somewhere; the sample as a whole holds those more often.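 Values shown are percent growth following 48 h exposure of cells in 96-well plates to a single concentration of compound; below 10 was considered active.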 Calls of active or inactive are those of the source.
# Tested on: HL-60(TB) leukemia
# Assay: NCI-60 one-dose screen, 48 h (100 = growth as untreated, 0 = no growth, -100 = all killed)
# Conditions: 10 µM unless noted
row,SMILES,growth
1,Fc1cc(-c2ncc(-c3cc(F)c(F)c(F)c3)c(NC3CCCCCC3)n2)cc(F)c1F,97.4% (inactive)
2,Cc1ccc(OC(=O)c2ccccc2)cc1,103% (inactive)
3,CCOc1cc2ncc(C#N)c(Nc3ccc(OCc4ccccn4)c(Cl)c3)c2cc1NC(=O)/C=C/CN(C)C,2.7% (active)
4,CC(C)C[C@H](C(=O)O)N(C)C(=O)[C@@H]1CCCN1C(=O)[C@H](C)OC(=O)[C@H](CCC(N)=O)NC(=O)[C@@H]1CCC(=O)N1,85.8% (inactive)
5,CCOC(=O)c1c(-c2ccc(Cl)cc2)c(C#N)c(=O)n(-c2ccccc2CC)c1N,144% (inactive)
6,COC(=O)c1cc2oc(/C=N/NC(=O)c3cc4oc(-c5cccc(C(F)(F)F)c5)cc4[nH]3)cc2n1Cc1ccccc1,69.9% (inactive)
7,Cc1[nH]c(-c2cc(N)ccc2Cl)c2c1C(=O)CCCC2,-14.4% (active)
8,CCCC(=O)Nc1ccc2c(c1)CN1C(=O)c3ccccc3C1=N2,81.9% (inactive)
9,CCN1CCN(c2nc(NCCCNc3ccnc4cc(Cl)ccc34)c3ccccc3n2)CC1,-51.4% (active)
10,Cc1c(O)cc(-c2cnc(N/N=C\c3ccc(Cl)cc3)s2)c(O)c1C,-3.05% (active)
11,CCCC(CCC)(C(N)=O)C(=O)O,104% (inactive)
12,Cc1cc(Nc2nc(SCc3ccc(C(=O)Nc4ccc(F)cc4N)cc3)nn3cccc23)n[nH]1,-26.4% (active)
13,COc1ccc(/C=C2\COc3ccc(O)c(O)c3C2=O)c(OC)c1OC,-28.8% (active)
14,O=C1/C(=C/c2ccc(Cl)cc2)CN(C(=O)CCN2CCC(=NO)CC2)C/C1=C\c1ccc(Cl)cc1,-13% (active)
15,O=C1CC(c2ccccc2)Cc2nc3ccc(Br)cc3cc21 (centres undefined),-28.4% (active)
16,c1coc([C@@H]2C[C@@H]3Cc4ccc5ccccc5c4N2O3)c1,100% (inactive)
17,Cc1ccc(/C=C/c2c(C(=O)/C=C/c3ccc(Cl)cc3)c(C)nc3ccccc23)cc1,-8.89% (active)
18,Cc1ccc(C)c(-c2csc(Nc3ccc(C)c(C)c3)n2)c1,34.4% (inactive)
19,O=C(CSc1oc(-c2ccccc2)nc1S(=O)(=O)c1ccccc1)Nc1ccc(F)cc1,63.5% (inactive)
20,Clc1cn2cc(-c3ccc(Cl)c(Cl)c3Cl)nc2s1,85.3% (inactive)

row,SMILES,growth
1,COc1ccc2c(c1)c(-c1nc(-c3c[nH]c4ncccc34)cs1)cn2CCCN1CCOCC1,17.4% (inactive)
2,CCNCCNc1c(C)c(-c2ccc(C(F)(F)F)cc2)c(C#N)c2nc3ccccc3n12,74% (inactive)
3,COC(=O)[C@H](C(C)C)n1c(=O)c2cc(OC)c(OC)cc2c2cnc3[nH]ccc3c21,16.1% (inactive)
4,N=C(N)c1ccc(-c2ccc(-c3cccs3)s2)cc1,-46.6% (active)
5,CCCCn1c(Cc2ccc(OC)cc2)nc2cc(OC)c(OC)cc2c1=O,79.3% (inactive)
6,Cc1ccc(NC(=O)Nc2nc3ccccc3s2)cc1NC(=O)Nc1nc2ccccc2s1,106% (inactive)
7,CCCCCCCCNC(=O)[C@@H](N)CSCOC(C)=O,83.6% (inactive)
8,Cc1ccc(NC(=O)N[C@@H](Cc2cc(F)cc(F)c2)C(=O)N[C@@H]2C(=O)N3CCC[C@H]3C(=O)N3CCCC[C@H]3C(=O)N[C@@H](C)C(=O)N3C[C@H](C)C[C@H]3C(=O)O[C@H]2C)cc1,11.6% (inactive)
9,CCCCCCN(CCCCCC)CC(O)c1ccc2c3c(cccc13)CC2 (centres undefined),64.6% (inactive)
10,CCN(CC)CCSC(=O)C(O)(c1ccccc1)C1CCCC1 (centres undefined),94% (inactive)
11,COc1cc(/C=N/n2c(CN3CCOCC3)nc3ccccc3c2=O)cc(OC)c1OC,98.1% (inactive)
12,OCCc1ccc(Cl)cc1,104% (inactive)
13,COc1ccc2c(CCCc3ccc(Cl)cc3Cl)c3[n+](cc2c1OC)CCc1cc2c(cc1-3)OCO2,-41.4% (active)
14,Fc1ccc(C2CC(c3cccc(Nc4ccncc4)c3)=NN2c2cc(Cl)cc(Cl)c2)cc1 (centres undefined),-13.2% (active)
15,COc1cc(-c2nn(-c3ccc(C)cc3)cc2C(=O)O)ccc1O,82.2% (inactive)
16,CCN(CC)CCCCCCCNc1c2ccc(Cl)cc2nc2ccc(OC)cc12,-46.9% (active)
17,C#CCNC(=O)[C@]1(C)CCC[C@@]2(C)[C@H]1CC=C1C=C(C(C)C)CC[C@@H]12,131% (inactive)
18,CCOC(=O)c1c(C)nc2ccccc2c1/C=C/c1ccc(F)cc1,85.7% (inactive)
19,COC(=O)[C@]1(C)CCC[C@]2(C)[C@H]3C[C@H]4C(C(C)C)=C[C@]3(CC[C@H]21)[C@@H]1C(=O)CC[C@H](OCCC#N)[C@@H]14,113% (inactive)

# Reference: PubChem BioAssay (NCI)
